We go through 18 compounds from PubChem BioAssay (Tox21).

Test [1] is described as follows: A CellTox Green Cytotoxicity Assay to monitor cytotoxicity in HepG2 cells - 32 hour (AID 1224883). Further: nearly all actives have a fitted effect of over 50% in size. Further: potency means the concentration at half of the fitted maximal effect. In outline:
(§1)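 Cytotoxicity was tracked as dead-cell DNA fluorescence in HepG2 cells treated with test compounds at 37 C; each time-point value comes from one kinetic series spanning 0, 8, 16, 24, 32 and 40 h.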

Test [2] is described as follows: A CellTox Green Cytotoxicity Assay to monitor cytotoxicity in HEK293 cells - 8 hour (AID 1224884). Further: nearly all actives have a fitted effect of over 35% in size. The method in brief: (§2)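 Real-time, in one plate: 600 HEK293 cells/well with dead-cell DNA dye, pinned compound after 5 h, 37 C incubation over 40 h; viable cells give no appreciable fluorescence.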
Test [3] in a line: qHTS RealTime-Glo MT Cell Viability Assay in HepG2 cells - 16 hour (AID 1224885). Further: nearly all actives have a fitted effect of over 50% in size. Further: potency means the concentration at half of the fitted maximal effect. In outline:
(§3)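 Viability was tracked continuously by NanoLuc luminescence from prosubstrate reduced by living HepG2 cells, at successive time points over 40 h of compound exposure. Cells with reagent were preincubated 5 h at 37 °C before compound addition.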

Test [4] is described as follows: qHTS RealTime-Glo MT Cell Viability Assay in HEK293 cells - 8 hour (AID 1224887). Further: nearly all actives have a fitted effect of over 50% in size. Further: potency means the concentration at half of the fitted maximal effect. On activity change, negative = cytotoxicity: top concentration of the series differs between compounds. In outline: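 Kinetic, non-lysing viability readout. Seed HEK293 (600/well) with reagent, incubate 5 h at 37 C/5% CO2, pin 23 nL compound in DMSO, incubate at 37 C, read luminescence at 0, 8, 16, 24, 32, 40 h.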
The nature of test [5]: A CellTox Green Cytotoxicity Assay to monitor cytotoxicity in HEK293 cells - 16 hour (AID 1224888). Further: nearly all actives have a fitted effect of over 35% in size. Further: potency means the concentration at half of the fitted maximal effect. In outline: as §2
The nature of test [6]: qHTS RealTime-Glo MT Cell Viability Assay in HepG2 cells - 0 hour (AID 1224889). Further: nearly all actives have a fitted effect of over 50% in size. The method in brief: as §3
The nature of test [7]: A CellTox Green Cytotoxicity Assay to monitor cytotoxicity in HepG2 cells - 8 hour (AID 1224890). Further: nearly all actives have a fitted effect of over 45% in size. In outline:
as §1

Test [8] is described as follows: qHTS assay to identify small molecule antagonists of the estrogen receptor alpha (ER-alpha) signaling pathway using the BG1 cell line in the presence of 0.1 nM 17-beta-estradiol - cell viability counter screen (AID 1259241). Further: nearly all actives have a fitted effect of over 40% in size. Further: potency means the concentration at half of the fitted maximal effect. In outline: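 Viability in VM7Luc4E2 cells after 22 hr compound exposure under 0.1 nM 17beta-estradiol stimulation, by CellTiter-Fluor.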
The nature of test [9]: qHTS assay to identify small molecule antagonists of the androgen receptor (AR) signaling pathway using the MDA cell line in the presence of 0.5 nM R1881 - cell viability counter screen (AID 1259242). Further: nearly all actives have a fitted effect of over 45% in size. Further: potency means the concentration at half of the fitted maximal effect. In outline: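 Cells seeded at 3,000/well and allowed 5 hr at 37C, 0% CO2 before compound transfer and R1881 (0.5 nM final) addition; 16 hr later, live-cell protease fluorescence indicated cytotoxicity.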

Test [10] in a line: qHTS RealTime-Glo MT Cell Viability Assay in HEK293 cells - 24 hour (AID 1224886). Further: nearly all actives have a fitted effect of over 50% in size. Further: potency means the concentration at half of the fitted maximal effect. On activity change, negative = cytotoxicity: top concentration of the series differs between compounds. The method in brief: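 Viability tracked continuously by luminescence as live cells reduce a prosubstrate for NanoLuc; HEK293 cells preincubated 5 h, compound-treated at 37 C, and read at 0, 8, 16, 24, 32 and 40 h.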

Inconclusive results are not listed. Values without a mark were called inactive. The source made the active and inactive calls. The call rests on the fitted dose curve; in most records, active means well fitted curve in the direction sought with a large enough effect in the repeat runs; inconclusive means weak or mixed curves; inactive means no such curve, though single readings can be large; an effect the other way counts as inactive or inconclusive.
On the % scale 0 is the no-effect control and ±100 the full control effect.

Consider `S=C=Nc1cccc2ccccc12`, for which the Potency entry in test [1], in test [2], in test [3], in [5], in [6] and in test [7] was “inactive” each time. Moreover, in test [9], the Potency entry is “inactive”. Further, the results for the Potency in test [4] and in [8] were 21.7 µM (active) and 30.3 µM (active), respectively.
Consider `CCOP(=S)(OCC)SCS(=O)(=O)C(C)(C)C`, for which the Potency result in test [1], in [2], in test [3], in [10], in test [4] and in test [5] was “inactive” in each case. In addition, the Potency result in [7], in test [8] and in test [9] was “inactive” in each case.
As to `Oc1ccc(C(=C(Cl)Cl)c2ccc(O)cc2)cc1`, the Potency entry in [1], in [2], in test [3], in test [5], in test [6] and in test [7] was “inactive” throughout. Also, the Potency result in [8] and in [9] was “inactive” each time. In addition, the Potency in test [10] was 38.8 µM (active).
Take `CC[C@H]1C[C@@H]2C[C@H]3c4[nH]c5ccc(OC)cc5c4CCN(C2)[C@@H]13`: the Potency in [1] is 54 µM (active). The Potency entry in [2], in test [3], in test [4], in test [5] and in test [6] was “inactive” in each case.
`NC(=O)c1ccc(N)nc1`: the Potency result in test [1], in test [2], in test [3], in [4], in test [5] and in test [6] was “inactive” each time. For the same compound, the Potency result in [7], in test [8] and in test [9] was “inactive” in each case.
On to `COP(=S)(OC)Oc1cc(Cl)c(Br)cc1Cl`, for which the Potency result in [1], in test [2], in [3], in test [10], in test [4] and in [5] was “inactive” each time. Further, the Potency entry in test [8] is “inactive”.
With `C=CC(=O)OCC(COC(=O)C=C)(COC(=O)C=C)COC(=O)C=C`, the Potency in test [1] is 38.9 µM (active); in [3], 4.9 µM (active); in test [10], 3.89 µM (active); in test [8], 19.3 µM (active); in test [9], 13.7 µM (active). In addition, the Potency result in [2], in [5], in [6] and in [7] was “inactive” each time.
Consider `Cc1ccc(CCl)cc1`, for which the Potency result in test [1], in [2], in test [3], in test [10], in test [4] and in test [5] was “inactive” in each case. Further, the Potency entry in test [6], in test [8] and in test [9] was “inactive” throughout.
For `CN(CCCC(O)c1cccnc1)N=O` (stereo not given), the Potency result in test [1], in test [2], in [3], in test [4], in test [5] and in test [6] was “inactive” each time. The Potency result in test [7], in [8] and in test [9] was “inactive” each time.
Consider `CNC(C)Cc1ccc2c(c1)OCO2` (stereo not given), for which the Potency entry in test [1], in [2], in test [3], in [10], in [4] and in [5] was “inactive” each time. Further, the Potency result in test [6], in test [8] and in test [9] was “inactive” throughout.
As for `CN(C)C(=S)[S-].CN(C)C(=S)[S-].[Cu+2]`, the Potency in test [1] was 2.99 µM (active); in [3], 3.77 µM (active); in [10], 1.34 µM (active); in test [5], 2.38 µM (active); in test [8], 1.67 µM (active); in test [9] it was 5.92 µM (active). Moreover, the cytotoxicity increase in [2] was -12.4% [at 15.8 µM]. Moreover, in test [6], the activity change, negative = cytotoxicity was -22.4% [at 15.8 µM].
Take `c1ccc2c(c1)OCC(C1=NCCN1)O2` (stereo not given): the Potency result in test [1], in test [2], in [3], in test [4], in test [5] and in [6] was “inactive” each time. For the same compound, the Potency result in test [7], in test [8] and in [9] was “inactive” throughout.
Regarding `Cc1cc(C(F)(C(F)(F)F)C(F)(F)F)ccc1NC(=O)c1cccc(I)c1C(=O)NC(C)(C)CS(C)(=O)=O`, the Potency result in test [1], in [2], in [3], in test [4], in test [5] and in test [6] was “inactive” in each case. Further, the Potency entry in test [7], in test [8] and in test [9] was “inactive” throughout.
As to `CC(C)OS(C)(=O)=O`, the Potency result in [1], in [2], in test [3], in test [4], in test [5] and in test [6] was “inactive” throughout. Besides, the Potency entry in [7], in test [8] and in [9] was “inactive” each time.
`COP(=O)(OC)SCn1c(=O)oc2cc(Cl)cnc21`: the Potency entry in [1], in test [2], in test [3], in test [4], in [5] and in test [6] was “inactive” throughout. Moreover, the Potency entry in test [7] and in [8] was “inactive” in each case.
As to `COP(=O)(CCC(=O)NCO)OC`, the Potency result in test [1], in [2], in test [3], in [4], in [5] and in test [6] was “inactive” each time. For the same compound, the Potency entry in test [7], in [8] and in test [9] was “inactive” each time.
Take `CCOC(=O)CC(=O)CCl`: the Potency result in [1], in test [2], in test [3], in test [5], in test [6] and in test [7] was “inactive” each time. For the same compound, the Potency result in [8] and in test [9] was “inactive” in each case. In addition, the Potency in [10] is 43.6 µM (active).
With `CCN(CC)C(=S)[S-].CCN(CC)C(=S)[S-].[Zn+2]`, the Potency in [1] is 9.69 µM (active); in test [3] it was 13.7 µM (active); in [10], 4.86 µM (active); in [8], 1.92 µM (active). Moreover, the Potency result in test [2], in test [5], in [6], in [7] and in test [9] was “inactive” in each case.
